# Measurements published in PubChem BioAssay (NCI).
# The panel holds about 83,000 compounds, 20% with a hit somewhere; the sample as a whole holds those more often.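 Growth was measured after 48 h exposure to one concentration of compound in 96-well plates. Values under 10 count as active.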 Values without a mark were called inactive. Active and inactive are the calls of the source.
# Columns and labels:
# Assay in all cases: NCI-60 one-dose screen, 48 h (100 = growth as untreated, 0 = no growth, -100 = all killed)
# Conditions in all cases: 10 µM unless noted
# [1] = system: SR leukemia
# [2] = system: RPMI-8226 leukemia
# [3] = system: OVCAR-8 ovarian
# [4] = system: OVCAR-5 ovarian
# [5] = system: OVCAR-4 ovarian
# [6] = system: SK-OV-3 ovarian
# [7] = system: IGROV1 ovarian
# [8] = system: OVCAR-3 ovarian
# [9] = system: HS 578T breast
# [10] = system: NCI/ADR-RES ovarian
SMILES,growth [1],growth [2],growth [3],growth [4],growth [5],growth [6],growth [7],growth [8],growth [9],growth [10]
CCc1ccc(C2=C/C(=C/c3ccc(Cl)cc3)C(=O)N2CCc2ccc(S(N)(=O)=O)cc2)cc1,6.7% (active),18.9%,21.5%,47.2%,32.1%,46%,27.7%,23.6%,62.6%,51.8%
CCCCCCCCN(CCCCCCCC)CC(O)c1cc(-c2ccccc2)nc2ccc(OC)cc12 (stereo not given),5.05% (active),1.99% (active),8.91% (active),101%,78.4%,103%,95.8%,66.6%,99.1%,13.4%
COc1ccc(OC)c(NCC(=O)n2nc(/C=C\c3ccc(O)c(OC)c3)cc2/C=C\c2ccc(O)c(OC)c2)c1,0.623% (active),-8.66% (active),7.25% (active),25.3%,39.2%,-3.5% (active),11.6%,12%,22.2%,20.4%
COc1cc(-c2nc(SCC(=O)Nc3ccc(C(C)=O)cc3)[nH]c(=O)c2C#N)cc(OC)c1OC,7.62% (active),7.47% (active),23.2%,51.9%,61.5%,34.6%,38.4%,0.381% (active),10.6%,75.7%
O=C1c2ccccc2OC=C(c2ccccc2)N1CCCCN1CCCCC1,65.2%,23.6%,51.7%,101%,58.7%,13.2%,73.7%,63.6%,75.1%,88.8%
O=C(C[n+]1cccc(Br)c1)c1ccc2c(c1)CCCC2,99.3%,96%,108%,96.2%,114%,89.7%,101%,99.9%,105%,102%
N#Cc1c2c(c(N)[nH]c1=O)C(=O)NC2(O)c1ccccc1 (stereo not given),93.1%,107%,106%,111%,117%,103%,109%,102%,111%,105%
COc1ccc(-c2nn(-c3cccc(Cl)c3)cc2-c2cc(-c3ccc(Br)cc3)[nH]c(=O)c2C#N)cc1,35.6%,75%,77.9%,105%,-34% (active),89.1%,92.9%,68%,33%,65%
NC(CCCC(N)C(=O)c1ccccc1)C(=O)O (stereo not given),124%,115%,86.2%,103%,97.3%,93%,101%,110%,108%,103%
O=C(O)c1ccc(-n2cc(/C=N/Nc3ccccc3F)c(-c3ccc(O)cc3)n2)cc1,73.6%,59.1%,88.4%,80.9%,94.8%,102%,81%,82.7%,92.4%,80%
